# Bioassay records deposited in PubChem by National Center for Advancing Translational Sciences (NCATS).
# Most compounds without a hit are left out; they make up all but 17% or so of the library.
# TDP1 cell CPT – qHTS for Inhibitors of human tyrosyl-DNA phosphodiesterase 1 (TDP1): qHTS in cells in presence of CPT; chicken DT40 Tdp1-/-;hTDP1 cells + 20 nM CPT, ATP luminescence, 48 h; Potency, µM (highest dose often 46.2 µM), for the others: top-dose activity change, negative = growth inhibition, most hits filed as inhibitors; hit rate 12% among 420,000; AID 686979, 2013; further: on the % scale 0 is the no-effect control and ±100 the full control effect; nearly all actives have a fitted effect of over 55% in size
#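 Cell growth measured by CellTiter-Glo luminescence after a minimum 48 h, 37 C compound exposure with 20 nM CPT in Tdp1-knockout DT40 cells stably expressing hTDP1, seeded 400/well; qHTS titration format.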
# HepG2 tox – qHTS for Inhibitors of TGF-b: Cytotox Counterscreen; HepG2 CAGA-GFP viability, ATP luminescence, 18 h; Potency, µM (doses to about 46.1 µM), for the others: at the top dose activity change, negative = cytotoxicity, usual class: cytotoxic; hit rate 0.76% among 410,000; AID 588856, 2011
#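 CellTiter-Glo luminescence gave cytotoxicity after 18 hours at 37 degrees C. The cells were HepG2 CAGA-GFP in 1% FBS DMEM, stimulated with 500 pg/mL TGF-beta after compound addition. %Activity was normalised to no-cell wells (complete cell-killing) and DMSO (no toxicity), and curves were fitted and classified.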
# TDP1 cell noCPT – qHTS for Inhibitors of human tyrosyl-DNA phosphodiesterase 1 (TDP1): qHTS in cells in absence of CPT. DT40 Tdp1-/- hTDP1 cells, no CPT, ATP luminescence, 48 h. Potency, µM (doses to about 46.2 µM), without a hit: at the highest dose activity change, negative = growth inhibition, actives largely listed as inhibitors. hit rate 15% among 420,000; further: on the % scale 0 is the no-effect control and ±100 the full control effect; nearly all actives have a fitted effect of over 55% in size
#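 Stably hTDP1-transfected Tdp1-null chicken DT40 cells were treated with library compounds minus camptothecin and grown for at least 48 hr at 37 °C, after which cellular ATP was quantified by luminescence.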
# TGFb inhibitor – qHTS for Inhibitors of TGF-b. HepG2 CAGA-GFP TGF-b/SMAD3 reporter, GFP fluorescence, 18 h; TGF-beta stimulated, 500 pg/mL final. Potency, µM (titrated, usually from 46.1 µM), without a hit: at the top dose activity, negative = inhibition, actives largely listed as inhibitors. hit rate 1.2% among 410,000; further: on the % scale 0 is the no-effect control and ±100 the full control effect; nearly all actives have a fitted effect of over 65% in size
#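 TGF-beta reporter screen: HEPG2 CAGA-GFP, 1% FBS, 500 pg/mL TGF-beta final, 18 h; per-cell GFP summed per well; curves fitted and categorized by class.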
# ATXN2 expr inh – Primary qHTS for Inhibitors of ATXN expression. hit rate 0.72% among 360,000. AID 1745845, 2022. Potency, µM (highest dose often 57 µM), inactives show at the top dose activity change, negative = inhibition, most hits filed as inhibitors. HEK-293 ATXN2-luciferase reporter, luminescence, 24 h; further: on the % scale 0 is the no-effect control and ±100 the full control effect; nearly all actives have a fitted effect of over 55% in size
#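 ATXN2-luciferase reporter cells (luciferase flanked by upstream and downstream ATXN2 gene portions) were treated 24 h at 37 °C with compounds at up to 57 uM. SteadyGlo luminescence gave expression; GF-AFC fluorescence gave viability.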
# ATXN viability – Viability Counterscreen for Primary qHTS for Inhibitors of ATXN expression; Potency, µM (top dose mostly 56.7 µM), actives largely listed as cytotoxic; hit rate 0.49% among 400,000; AID 651635, 2014; S2 cells (HEK-293 line with an ATXN2-luciferase reporter) viability, CellTiter-Fluor protease fluorescence, 24 h; further: nearly all actives have a fitted effect of over 40% in size
# Starred values were filed as active, the others as inactive; i = inactive; ? = inconclusive; · = no result shown; [ ] = another dose, or the depositor's remark. The call rests on the fitted dose curve; in most records, active means well fitted curve in the direction sought with a large enough effect; inconclusive means small, poorly fitted or top-dose-only effect, or another doubt; inactive means no such curve, though single readings can be large; an effect the other way counts as inactive or inconclusive. Potency means the concentration at half of the fitted maximal effect.
SMILES,TDP1 cell CPT,HepG2 tox,TDP1 cell noCPT,TGFb inhibitor,ATXN2 expr inh,ATXN viability
O=C(Oc1ccccc1)c1cc(O)c(O)c(O)c1,20.6µM*,-24.2%,23.1µM*,7.7%,-24.3%,i
O=C(NCCN1CCOCC1)C1CCN(c2ncnc3c2sc2cccc(F)c23)CC1,11.6µM*,-10.8%,20.6µM*,-5.8%,-8.8%,i
O=C(c1cccc(C(F)(F)F)c1)C1CCCN(Cc2cccn2-c2ccccn2)C1 (stereo unspecified),14.6µM*,-30.2%,14.6µM*,?,-37.9%[11.3 µM],?
O=C(O)c1ccc(-n2cccc2/C=N\NC(=O)c2cc3cc(Br)ccc3o2)cc1,13.0%,-4.6%,-0.4%,-1.0%,-0.2%,i
NS(=O)(=O)c1cc(C(=O)N=Nc2c(O)[nH]c3ccccc23)ccc1Cl,?,-21.9%,18.4µM*,-26.1%,9.5%,i
COc1ccccc1NC(=O)C(=O)N/N=C/c1ccc([N+](=O)[O-])s1,11.6µM*,-6.8%,?,-0.3%,-26.5%,i
COc1cc2c(cc1OC)CN(C(=O)CN1CCN(S(=O)(=O)c3ccccc3Br)CC1)CC2,?,-9.9%,2.06µM*,17.0%,·,i
CC(=O)c1cccc(NC(=O)C2(C)Cc3c(-c4cccc(C(F)(F)F)c4)ccnc3O2)c1 (stereo unspecified),16.4µM*,-47.3%,23.1µM*,?,?,?
O=C(Nc1ccc(-c2cn3cccnc3n2)cc1)c1cc(Br)ccc1Cl,?,-9.9%,?,?,-2.7%,i
CCCn1c(SCC(=O)NCc2ccc(OC)cc2)n[nH]c1=O,4.3%,-13.2%,-3.7%,4.5%,?,?
COc1ccc(CN2CCOc3ccc(CN4CCC(Oc5cccnc5)CC4)cc3C2)c(F)c1,?,·,20.6µM*,·,·,i
Cc1ccc(S(=O)(=O)N2CCOC2C(Cl)(Cl)Cl)cc1 (stereo unspecified),5.5%,-21.2%,-3.2%,-20.2%,-13.6%,i
O=C(NCCc1ccccc1)C(=O)NCC(c1cccnc1)N1CCN(c2ccccc2F)CC1 (stereo unspecified),20.6µM*,-19.4%,?,?,?,?
CCOc1ccc(-n2ccnc2SCC(=O)Nc2ccc(OC)cc2OC)cc1,6.2%,-9.5%,?,-8.9%,·,·
CC(C)C[C@@H](CNC(=O)OC(C)(C)C)NC(=O)c1nc[nH]c1C(=O)N[C@@H](CC(C)C)C(=O)CNC[C@H](CC(C)C)NC(=O)c1nc[nH]c1C(=O)N[C@@H](Cc1c[nH]c2ccccc12)C(=O)OC(C)(C)C,?,-7.1%,18.4µM*,-23.5%,4.2%,i
COc1ccc(CC(=O)NCc2cccs2)cc1,23.1µM*,-23.0%,14.6µM*,-2.8%,9.7%,i
CCOC(=O)c1oc2ccc(Br)cc2c1COC(=O)C1=COCCO1,-2.3%,-2.1%,-27.1%,7.9%,81.8%,i
COC(=O)[C@]1(Cc2ccccc2)N[C@H](c2ccc(-c3cc(C(C)=O)cs3)cc2)[C@@H]2C(=O)N(C)C(=O)[C@@H]21,16.4µM*,5.4%,23.1µM*,5.6%,7.3%,i
Cc1ccc(S(=O)(=O)N2CCN(CCNC(=O)C(=O)NCc3ccccc3)CC2)cc1,-29.9%,-11.6%,-14.1%,4.0%,2.1%,i
CCc1ccccc1Nc1nc2ccccc2[nH]1,?,-5.7%,14.6µM*,-29.3%,·,i
O=C1COc2ccc(S(=O)(=O)CCC(=O)N3CCN(c4cccc(Cl)c4)CC3)cc2N1,10.3µM*,-3.9%,18.4µM*,-0.9%,·,i
Cc1sc2ncnc(N3CCN(S(=O)(=O)c4ccc(C(C)(C)C)cc4)CC3)c2c1C,9.2µM*,-27.3%,3.26µM*,-26.7%,?,i
CC12CCC(=O)N1C(C(=O)Nc1nccs1)CS2 (stereo unspecified),1.0%,5.9%,-1.4%,-5.3%,11.0%,i
CCc1nnc(N/N=C/c2ccc(N3CCC(C)CC3)c([N+](=O)[O-])c2)n1N,?,11.2µM*,?,10µM*,-21.9%,i
Cc1cc(C)c2sc(NNC(=O)c3ccc(S(=O)(=O)N4CCc5ccccc5C4)cc3)nc2c1,3.26µM*,-16.4%,2.59µM*,?,?,?
SMILES,TDP1 cell CPT,HepG2 tox,TDP1 cell noCPT,TGFb inhibitor,ATXN2 expr inh,ATXN viability
O=C(COC(=O)/C=C/c1cccc([N+](=O)[O-])c1)NCC1CCCO1 (stereo unspecified),-0.7%,-17.2%,-18.3%,-5.5%,-3.4%,i
CCOC(=O)c1cnc2ccc(OCC)cc2c1N1CCN(c2ccccc2OC)CC1,?,-12.4%,11.6µM*,?,-16.8%,?
O=C(CN1CCN(Cc2ccc(F)cc2Cl)CC1)NCc1ccccc1,?,-22.9%,-20.6%,-28.2%,-30.0%,i
Brc1ccc2nc(-c3ccccc3)c(Cc3ccsc3)n2c1,25.9µM*,-23.0%,23.1µM*,?,51.8%,i
Cc1cccc(C)c1NC(=O)Cn1c(=O)n(CCCS(=O)(=O)C2CCCCC2)c(=O)c2ccccc21,-2.9%,-16.9%,?,-17.5%,0.1%,i
O=C(C1=NOC(CNc2ncc(C(F)(F)F)cc2Cl)C1)N1CCOCC1 (stereo unspecified),0.461µM*,8.0%,-9.2%,12.4%,1.6%,i
Cc1ccc(C)c(N2CCN(C(=S)Nc3ccc4nc(N5CCOCC5)cc(C)c4c3)CC2)c1,-11.5%,2.7%,?,-17.7%,-21.7%[11.3 µM],i
N#C/C(=C\c1ccc(N2CCOCC2)c([N+](=O)[O-])c1)c1nc2ccccc2[nH]1,25.9µM*,-1.8%,14.6µM*,8.3%,15.0%,i
COc1ccc2c(c1OC)C(=O)N1N=C(c3ccc(F)cc3)CC21 (stereo unspecified),?,-2.9%,16.4µM*,11.1%,·,i
Cc1nc2ccc(NC(=O)c3cc(S(=O)(=O)N(C)c4ccccc4)ccc3Cl)cc2s1,1.84µM*,-6.2%,1.84µM*,-18.6%,-16.3%,i
COc1ccccc1-n1c(SCC(=O)N2CCCC2)nnc1-c1ccccc1,6.9%,-8.0%,-17.1%,-5.5%,2.9%,i
COc1ccc(/C=C/C(=O)C2(O)CCCCC2)cc1OC,?,-24.8%,?,?,13.4%,i
O=C(C[n+]1csc2ccccc21)c1ccc(O)c(O)c1,?,-5.9%,15.8µM*,?,·,·
CCC(=O)N(CC)C1=C(O)c2ccccc2C(=O)C1=O,4.61µM*,-28.0%,8.2µM*,-4.8%,-31.4%,·
O=C(Cc1ccc(NC(=O)N2CCCCc3ccccc32)cc1)Nc1ccccc1Br,?,-12.0%,20.6µM*,-23.5%,-18.5%,i
COc1ccc(C(C)NS(=O)(=O)Cc2ccccc2)cc1 (stereo unspecified),8.4%,-9.1%,-1.0%,-27.9%,5.9%,i
CC(=O)Nc1ccc(-c2cc(C(=O)O)c3ccccc3n2)cc1,-7.7%,-3.3%,25.2%,-3.6%,?,i
CC(C)(C)C(=O)Nc1cccc(-c2nc3ccccc3c(=O)o2)c1,-15.8%,-1.2%,-27.3%,-12.2%,7.9%,i
Cc1ccccc1OCc1nnc(SCc2cc(=O)c3cc(F)ccc3[nH]2)n1C,13µM*,-9.8%,11.6µM*,-6.4%,-12.1%,?
C/C(=N\NC(N)=S)c1ccc2c(c1)OCCO2,-23.4%,-6.8%,?,6.7%,1.1%,?
